Data on five compounds can be found in PubChem BioAssay.

The structures appear in SMILES notation. Calls of active or inactive are those of the source.

One assay concerns the target Albumin (Bos taurus) (UniProt P02769). The assay can be described thus: bovine serum albumin binders on microarray, profiling panel, artefact control for SMM control protein annotation, biochemical, small-molecule microarray, Alexa647 label, 635/667 nm fluorescence (AID 1118).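 Further: score merges 667 nm emission intensity and signal-to-noise per printed compound spot.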 The conditions noted are these: BSA-A647 binding, fluorescence 635 nm, higher = more signal.
Assay [1] is described as follows: small-molecule microarray binders of probe aXIP, primary screen, biochemical, NeuroSMM set, 635/667 nm fluorescence (AID 1119).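 Further: probe is the protein aXip251-270 applied at 1 µg/mL to compound-printed slides; binding of probe to printed compounds measured as 667 nm fluorescence plus signal to noise.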 To be noted: higher = more signal, called active from +8 up or from −8 down.
Assay [2] in a line: small-molecule binders of probe aNOTCH3, primary screen, biochemical, small-molecule microarray, 635/667 nm fluorescence (AID 1120).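 Further: probe is a biotin-tagged antibody raised against NOTCH3 rather than NOTCH3 protein; score merges spot fluorescence near 667 nm with spot signal to noise.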 To be noted: higher = more signal.
Assay [3] in a line: small-molecule binders of probe aNOTCH2, primary screen, biochemical, small-molecule microarray, 635/667 nm fluorescence (AID 1121).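 Further: score merges feature fluorescence read at 667 nm with its signal to noise.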 The conditions noted are these: higher = more signal.
Assay [4] concerns the target Carbonic anhydrase 2 (Homo sapiens) (UniProt P00918). The assay can be described thus: CAII small-molecule binders, profiling panel, biochemical, small-molecule microarray, Alexa647-labelled CAII (AID 1122). The conditions noted are these: CAII-A647 binding fluorescence, higher = more signal.
Assay [5] in a line: COS7 lysate on small-molecule microarray, probe aHis, 635 nm (AID 1123).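 Further: z-score combines 667nm fluorescence intensity with signal-to-noise per printed compound spot.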 To be noted: COS7 cell lysate, fluorescence, higher = more signal.
Assay [6] is described as follows: compound binding in COS7 lysate, probe aLAP1, primary screen, cell lysate, small-molecule microarray (AID 1124).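 Further: lysate comes from COS7 cells expressing LAP1 and is applied at 0.3 µg/mL; score merges spot fluorescence near 667 nm with signal-to-noise over triplicate slides.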 The conditions noted are these: probe aLAP1, fluorescence, higher = more signal.
In a further assay the test system is Sam68 (KHDRBS1). Briefly: Sam68 small-molecule binders, primary screen, biochemical, small-molecule microarray, 635 nm fluorescence (AID 1125).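 Further: score merges 667 nm channel intensity with signal to noise over triplicate slides.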 The conditions noted are these: small-molecule microarray binding, higher = more signal.
In assay [7] the test system is Chordin-like protein 2 (CHRDL2). The assay can be described thus: CHRDL2 small-molecule binders, primary screen, biochemical, small-molecule microarray, 635 nm fluorescence (AID 1126).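 Further: printed compound slides probed with Chrdl2 protein at 4 µg/mL for 1 h at 4 C; score merges 667 nm emission intensity with signal to noise over three replicate slides.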 The conditions noted are these: small-molecule microarray binding, fluorescence 635 nm; higher = more signal.
Assay [8] concerns the target Concanavalin-A (Canavalia ensiformis) (UniProt P02866). Briefly: ConA small-molecule binders, primary screen, artefact control for SMM control protein annotation, biochemical, small-molecule microarray, Alexa647 label, 635 nm (AID 1127).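 Further: z combines 667 nm emission intensity with signal-to-noise across three replicate slides.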 The conditions noted are these: ConA-A647 binding fluorescence, higher = more signal.
Assay [9] can be described thus: anti-His antibody binders, primary screen, artefact control for SMM control protein annotation, biochemical, small-molecule microarray, 635 nm fluorescence (AID 1128).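 Further: score merges feature fluorescence with signal-to-noise for each printed compound spot.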 The conditions noted are these: anti-His Alexa647 antibody binding, higher = more signal.
In assay [10] the test system is Human papillomavirus type 1a E7 protein (residues 1-88). Briefly: HPV1a E7 small-molecule binders, primary screen, biochemical, small-molecule microarray, residues 1-88, 635 nm (AID 1129). To be noted: small-molecule microarray binding, fluorescence 635 nm; higher = more signal.
In assay [11] the target is Focal adhesion kinase 1 (Homo sapiens) (UniProt Q05397). Briefly: small-molecule microarray binders of FAK, primary screen, biochemical, 635/667 nm fluorescence, BSA, DTT (AID 1130).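 Further: composite of spot emission at 667 nm and signal to noise over triplicate slides.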 To be noted: PTK2 binding, 635 nm fluorescence, higher = more signal.
Chain of Focal adhesion kinase 1 (Homo sapiens) (Q05397 whole entry, looked up): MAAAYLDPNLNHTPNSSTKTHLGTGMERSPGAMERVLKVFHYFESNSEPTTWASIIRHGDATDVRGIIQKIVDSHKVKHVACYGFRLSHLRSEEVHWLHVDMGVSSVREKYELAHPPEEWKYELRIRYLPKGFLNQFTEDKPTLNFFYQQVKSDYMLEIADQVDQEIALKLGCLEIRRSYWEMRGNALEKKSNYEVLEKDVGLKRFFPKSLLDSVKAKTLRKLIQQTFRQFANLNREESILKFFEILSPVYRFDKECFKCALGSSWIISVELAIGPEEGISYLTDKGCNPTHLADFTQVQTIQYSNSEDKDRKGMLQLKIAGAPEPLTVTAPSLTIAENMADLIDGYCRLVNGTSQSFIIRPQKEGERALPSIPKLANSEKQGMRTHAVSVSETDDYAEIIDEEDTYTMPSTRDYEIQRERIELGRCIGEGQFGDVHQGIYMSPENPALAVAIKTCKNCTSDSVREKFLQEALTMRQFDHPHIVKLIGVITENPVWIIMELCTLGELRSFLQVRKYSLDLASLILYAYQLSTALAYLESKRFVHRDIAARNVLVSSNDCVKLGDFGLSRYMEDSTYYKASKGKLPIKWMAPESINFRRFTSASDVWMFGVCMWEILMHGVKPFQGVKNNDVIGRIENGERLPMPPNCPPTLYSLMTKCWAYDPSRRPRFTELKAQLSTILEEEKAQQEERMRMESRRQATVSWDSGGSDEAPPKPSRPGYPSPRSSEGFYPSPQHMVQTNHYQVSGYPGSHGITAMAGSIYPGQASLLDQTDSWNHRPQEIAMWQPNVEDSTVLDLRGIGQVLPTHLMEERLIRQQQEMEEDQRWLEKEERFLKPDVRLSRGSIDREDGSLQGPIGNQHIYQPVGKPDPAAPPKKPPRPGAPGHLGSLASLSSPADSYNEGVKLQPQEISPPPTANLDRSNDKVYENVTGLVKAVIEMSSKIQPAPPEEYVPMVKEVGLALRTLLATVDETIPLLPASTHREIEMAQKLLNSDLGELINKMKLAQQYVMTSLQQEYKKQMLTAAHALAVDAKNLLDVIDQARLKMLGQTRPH
In assay [12] the test system is Fibrinogen (Alexa647-labelled). Briefly: fibrinogen binders on compound microarrays, profiling panel, artefact control for SMM control-protein annotation, biochemical, small-molecule microarray, 635/667 nm fluorescence (AID 1131).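 Further: z-score merges 667 nm fluorescence with per-spot signal-to-noise over triplicate slides.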 The conditions noted are these: fibrinogen-A647 binding fluorescence, higher = more signal.
Assay [13] deals with Follistatin (Homo sapiens) (UniProt P19883). The assay can be described thus: follistatin binders on small-molecule microarrays, primary screen, biochemical, small-molecule microarray, 635/667 nm fluorescence (AID 1132). To be noted: FST binding, 635 nm fluorescence, higher = more signal.
Chain of Follistatin (Homo sapiens) (P19883 whole entry, looked up): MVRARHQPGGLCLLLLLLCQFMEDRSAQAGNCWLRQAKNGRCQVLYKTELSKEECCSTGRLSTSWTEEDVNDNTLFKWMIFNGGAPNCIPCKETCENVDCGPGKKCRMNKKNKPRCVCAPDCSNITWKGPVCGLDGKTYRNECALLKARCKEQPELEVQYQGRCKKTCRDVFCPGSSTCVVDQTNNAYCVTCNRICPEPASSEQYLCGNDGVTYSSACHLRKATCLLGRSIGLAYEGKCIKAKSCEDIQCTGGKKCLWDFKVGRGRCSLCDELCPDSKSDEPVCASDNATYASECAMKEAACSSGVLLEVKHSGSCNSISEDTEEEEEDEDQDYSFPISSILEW
Assay [14] has as its target Fibroblast growth factor 2 (Homo sapiens) (UniProt P09038). Briefly: FGF2 binders on small-molecule microarrays, primary screen, biochemical, small-molecule microarray, 635/667 nm fluorescence (AID 1133). The conditions noted are these: small-molecule microarray binding, FGF2, fluorescence 635/667; higher = more signal.
Assay [15] in a line: mitochondrial membrane potential change in A549 cells, profiling panel, cell-based, JC-1 fluorescence, basal, 24 h, 100 nL (AID 1138).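 Further: A549 lung adenocarcinoma cells under basal conditions with no added stimulus; test concentration not given here.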 The conditions noted are these: higher = more signal.
For the next assay, the system named is Lefty1. The assay can be described thus: Lefty1 binders on small-molecule microarrays, primary screen, biochemical, small-molecule microarray, 635/667 nm fluorescence (AID 1139). The conditions noted are these: small-molecule microarray binding, fluorescence 635/667; higher = more signal.
The subject of assay [16] is wheat germ agglutinin (Triticum aestivum), Alexa647-labelled. Briefly: wheat germ agglutinin binders on compound microarrays, profiling panel, artefact control for SMM control-protein annotation, biochemical, small-molecule microarray, 635/667 nm fluorescence (AID 1140).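 Further: score merges 667 nm feature emission with signal to noise over triplicate slides.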 To be noted: WGA-A647 binding, 635 nm fluorescence, higher = more signal.
Assay [17] deals with Luciferin 4-monooxygenase (Photinus pyralis) (UniProt P08659). The assay can be described thus: firefly luciferase enzyme inhibitors, primary screen, biochemical, luminescence, purified enzyme, 2006 set (AID 1141).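 Further: cell-free assay with purified firefly luciferase at 100 ng per well in PBS; test concentration not given here.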 To be noted: SteadyGlo luminescence, 30 min, higher = more signal, called active from +8 up or from −8 down.
Chain of Luciferin 4-monooxygenase (Photinus pyralis) (P08659 whole entry, looked up): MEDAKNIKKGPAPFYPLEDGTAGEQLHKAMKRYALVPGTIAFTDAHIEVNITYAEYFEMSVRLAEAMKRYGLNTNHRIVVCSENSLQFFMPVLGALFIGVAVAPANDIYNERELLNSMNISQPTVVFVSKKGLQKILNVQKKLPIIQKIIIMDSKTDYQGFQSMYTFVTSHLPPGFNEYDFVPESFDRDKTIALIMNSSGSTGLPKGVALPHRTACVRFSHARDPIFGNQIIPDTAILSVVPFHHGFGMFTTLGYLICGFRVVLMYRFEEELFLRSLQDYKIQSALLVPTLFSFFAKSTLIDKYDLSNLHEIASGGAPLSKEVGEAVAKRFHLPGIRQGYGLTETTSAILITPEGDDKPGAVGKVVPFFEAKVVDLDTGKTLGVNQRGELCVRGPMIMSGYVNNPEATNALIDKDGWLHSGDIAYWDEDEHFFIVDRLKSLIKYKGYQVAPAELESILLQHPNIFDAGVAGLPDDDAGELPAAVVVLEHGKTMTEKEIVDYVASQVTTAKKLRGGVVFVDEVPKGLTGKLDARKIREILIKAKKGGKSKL

Chain of Albumin (Bos taurus) (P02769 whole entry, looked up): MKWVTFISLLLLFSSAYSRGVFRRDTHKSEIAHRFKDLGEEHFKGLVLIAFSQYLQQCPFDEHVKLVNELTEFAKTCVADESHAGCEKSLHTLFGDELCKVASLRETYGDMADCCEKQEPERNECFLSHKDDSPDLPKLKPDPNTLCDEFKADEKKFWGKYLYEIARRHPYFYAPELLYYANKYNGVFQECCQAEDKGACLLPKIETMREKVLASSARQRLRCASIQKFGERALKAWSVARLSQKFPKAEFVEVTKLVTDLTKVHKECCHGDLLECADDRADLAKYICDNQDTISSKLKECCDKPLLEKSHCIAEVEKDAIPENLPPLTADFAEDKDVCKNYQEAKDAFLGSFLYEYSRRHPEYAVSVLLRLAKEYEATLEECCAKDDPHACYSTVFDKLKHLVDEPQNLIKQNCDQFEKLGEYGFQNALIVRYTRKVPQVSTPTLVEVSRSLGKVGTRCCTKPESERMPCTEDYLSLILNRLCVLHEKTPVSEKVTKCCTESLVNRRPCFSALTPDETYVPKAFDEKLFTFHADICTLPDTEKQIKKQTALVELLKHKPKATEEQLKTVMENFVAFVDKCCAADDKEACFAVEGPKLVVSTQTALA
Chain of Concanavalin-A (Canavalia ensiformis) (P02866 whole entry, looked up): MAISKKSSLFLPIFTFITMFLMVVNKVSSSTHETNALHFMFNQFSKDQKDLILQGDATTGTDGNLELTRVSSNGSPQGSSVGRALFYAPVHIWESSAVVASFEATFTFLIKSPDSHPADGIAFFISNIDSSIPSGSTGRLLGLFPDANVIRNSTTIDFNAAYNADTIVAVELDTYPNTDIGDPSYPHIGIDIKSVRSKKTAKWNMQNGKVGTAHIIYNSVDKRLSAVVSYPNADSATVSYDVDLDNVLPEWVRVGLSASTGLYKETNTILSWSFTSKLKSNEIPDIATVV
Chain of Fibroblast growth factor 2 (Homo sapiens) (P09038 whole entry, looked up): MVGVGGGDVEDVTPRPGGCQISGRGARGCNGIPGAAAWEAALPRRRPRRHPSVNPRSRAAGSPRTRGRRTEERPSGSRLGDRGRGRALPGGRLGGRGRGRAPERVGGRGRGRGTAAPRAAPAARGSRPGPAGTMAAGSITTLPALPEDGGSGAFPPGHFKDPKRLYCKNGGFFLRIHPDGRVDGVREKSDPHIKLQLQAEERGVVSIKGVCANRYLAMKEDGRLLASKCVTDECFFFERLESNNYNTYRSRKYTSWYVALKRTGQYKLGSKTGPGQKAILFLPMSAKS

For `COC(=O)[C@]1(Cc2ccccc2N=[N+]=[N-])N=C(c2ccc(OCCCO)cc2)O[C@@H]1c1ccccc1N=[N+]=[N-]`, the composite z-score with Albumin (Bos taurus) is 0.308; in assay [2] it was -0.0976; in assay [3], -0.148; in assay [4], 0.595; in assay [5], 0.794; in assay [6], 0.405. In addition, the composite z-score was -0.255 in the assay on Sam68 (KHDRBS1); -0.153 in assay [7]; 0.725 in assay [8]; 2.87 in assay [9]; 0.825 in assay [10]; 0.188 in [11]. The composite z-score in assay [12] was 0.482; in [13] it was 1.25; in assay [14], -0.0133; in the assay on Lefty1, 0.131; in [16], 0.149. For the same compound, the composite Z-score in [1] was -0.47 (inactive). For the same compound, the results for the z-score in assay [15] and in assay [17] were -0.856 and -1.42 (inactive), respectively.
In the case of `COC(=O)[C@@]1(Cc2ccccc2N=[N+]=[N-])COC(c2ccc(OCCCO)cc2)=N1`, the composite z-score with Albumin (Bos taurus) is -0.261; in assay [2] it was -0.0546; in assay [3], -0.112; in assay [4], 0.573; in assay [5] it was 1.99; in [6], 0.753. In addition, the composite z-score with Sam68 (KHDRBS1) was 0.994; in assay [7], -0.473; in assay [8] it was 1.08; in assay [9], 1.19; in [10] it was 1.16; in [11], 0.676. Besides, the composite z-score in assay [12] was 0.492; in assay [13], 1.27; in assay [14], 0.3; in the assay with Lefty1, -0.57; in assay [16] it was 0.439. In addition, the composite Z-score in assay [1] is 1.07 (inactive). Further, the z-score in assay [15] was 0.719; in [17], -1.93 (inactive).
`COC(=O)[C@@]1(Cc2ccccc2)[C@H]2c3cc(C(=O)N(C)C)n(Cc4c(-c5ccccc5)noc4C)c3C[C@H]2CN1C(=O)c1ccccc1`: the composite z-score with Albumin (Bos taurus) was 1.01; in [2], 0.187; in assay [3], 0.379; in assay [4] it was 0.437; in assay [5] it was 2.63; in [6], -0.157. In addition, the composite z-score in the assay with Sam68 (KHDRBS1) is 0.486; in assay [7], 0.28; in [8], 0.564; in assay [9] it was 2.29; in assay [10] it was 1.22; in assay [11], 1.21. Besides, the composite z-score in assay [12] was 0.968; in assay [13] it was 0.212; in assay [14] it was -0.533; in the assay with Lefty1, -0.579; in [16], 1.17. Moreover, in [1], the composite Z-score is -0.899 (inactive). The figures for the z-score in assay [15] and in assay [17] were 0.582 and 1.49 (inactive), respectively.
As for `O=C1O[C@H](c2ccccc2)[C@H](c2ccccc2)N2[C@H]1[C@@H](C(=O)NC[C@H](O)c1ccccc1)[C@]1(C(=O)Nc3ccc(C#CCCO)cc31)[C@H]2c1ccc(O)cc1`, the composite z-score in the assay with Albumin (Bos taurus) is -0.746; in assay [2], -0.0259; in assay [3], -0.14; in [4], -0.702; in assay [5], 0.155; in assay [6], 1.11. The composite z-score in the assay on Sam68 (KHDRBS1) was -0.317; in assay [7], -0.316; in assay [8], -0.743; in assay [9], -1.3; in assay [10], -1.08; in [11] it was -0.598. For the same compound, the composite z-score was -1.07 in assay [12]; -1.26 in assay [13]; -0.702 in [14]; -0.929 in the assay with Lefty1; -1.09 in assay [16]. Moreover, in assay [1], the composite Z-score was 1.33 (inactive). Moreover, the z-score in assay [15] was -1.17; in assay [17] it was 0.145 (inactive).
For the compound `O=C(CCN1CCOCC1)c1cccc(O)c1`, the composite z-score with Albumin (Bos taurus) amounted to 0.379; in assay [2], 0.324; in assay [3], 0.0292; in assay [4], 0.634; in [5], 0.973; in [6], 0.629. Besides, the composite z-score in the assay on Sam68 (KHDRBS1) turned out to be 0.922; in assay [7], 1.48; in assay [8], 0.767; in assay [9] it was 1.52; in assay [10], 0.854; in [11], 0.531. Also, the composite z-score in [12] is 0.884; in [13], 1.35; in assay [14], 1.55; in the assay on Lefty1 it was 1.41; in assay [16], 1.07. Moreover, the composite Z-score in assay [1] is 0.989 (inactive). Besides, the figures for the z-score in assay [15] and in [17] were 0.574 and 0.618 (inactive), respectively.
